Measurements taken from PubChem BioAssay.
Calls of active or inactive are those of the source.

What was measured:
[1] = small molecules captured by biotinylated probe aFSTL3 – biochemical, small-molecule microarray, fluorescence 635/667, stem cell growth factor project, primary screen (AID 1064); details: higher = more signal;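 further: measures binding of the biotinylated anti-FSTL3 antibody to printed compounds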
[2] = binders from COS7 lysate, DM2A8 probe, primary screen, torsin A project, cell lysate, small-molecule microarray, fluorescence 635/667 (AID 1065); details: higher = more signal, COS7 lysate expressing mutant human TOR1A
[3] = small molecules captured by biotinylated probe aFGF2 – biochemical, small-molecule microarray, fluorescence 635/667, stem cell growth factor project, primary screen (AID 1067); details: higher = more signal;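 further: measures binding of biotinylated aFGF2 protein to printed compounds on slides; z-score merges feature fluorescence and signal-to-noise across triplicate slides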
[4] = small molecules captured by biotinylated probe aFGF10 – biochemical, small-molecule microarray, fluorescence 635/667, stem cell growth factor project, primary screen (AID 1071); details: higher = more signal;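 further: score merges 667 nm spot intensity and signal to noise from triplicate slides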
[5] = target: Neurogenic locus notch homolog protein 2 (Homo sapiens) (UniProt Q04721); assay: small molecules binding Notch2 protein – biochemical, small-molecule microarray, 635 nm fluorescence, stem cell growth factors, primary screen (AID 1073); details: higher = more signal
Sequence of Neurogenic locus notch homolog protein 2 (Homo sapiens) (Q04721 whole entry, looked up, canonical isoform): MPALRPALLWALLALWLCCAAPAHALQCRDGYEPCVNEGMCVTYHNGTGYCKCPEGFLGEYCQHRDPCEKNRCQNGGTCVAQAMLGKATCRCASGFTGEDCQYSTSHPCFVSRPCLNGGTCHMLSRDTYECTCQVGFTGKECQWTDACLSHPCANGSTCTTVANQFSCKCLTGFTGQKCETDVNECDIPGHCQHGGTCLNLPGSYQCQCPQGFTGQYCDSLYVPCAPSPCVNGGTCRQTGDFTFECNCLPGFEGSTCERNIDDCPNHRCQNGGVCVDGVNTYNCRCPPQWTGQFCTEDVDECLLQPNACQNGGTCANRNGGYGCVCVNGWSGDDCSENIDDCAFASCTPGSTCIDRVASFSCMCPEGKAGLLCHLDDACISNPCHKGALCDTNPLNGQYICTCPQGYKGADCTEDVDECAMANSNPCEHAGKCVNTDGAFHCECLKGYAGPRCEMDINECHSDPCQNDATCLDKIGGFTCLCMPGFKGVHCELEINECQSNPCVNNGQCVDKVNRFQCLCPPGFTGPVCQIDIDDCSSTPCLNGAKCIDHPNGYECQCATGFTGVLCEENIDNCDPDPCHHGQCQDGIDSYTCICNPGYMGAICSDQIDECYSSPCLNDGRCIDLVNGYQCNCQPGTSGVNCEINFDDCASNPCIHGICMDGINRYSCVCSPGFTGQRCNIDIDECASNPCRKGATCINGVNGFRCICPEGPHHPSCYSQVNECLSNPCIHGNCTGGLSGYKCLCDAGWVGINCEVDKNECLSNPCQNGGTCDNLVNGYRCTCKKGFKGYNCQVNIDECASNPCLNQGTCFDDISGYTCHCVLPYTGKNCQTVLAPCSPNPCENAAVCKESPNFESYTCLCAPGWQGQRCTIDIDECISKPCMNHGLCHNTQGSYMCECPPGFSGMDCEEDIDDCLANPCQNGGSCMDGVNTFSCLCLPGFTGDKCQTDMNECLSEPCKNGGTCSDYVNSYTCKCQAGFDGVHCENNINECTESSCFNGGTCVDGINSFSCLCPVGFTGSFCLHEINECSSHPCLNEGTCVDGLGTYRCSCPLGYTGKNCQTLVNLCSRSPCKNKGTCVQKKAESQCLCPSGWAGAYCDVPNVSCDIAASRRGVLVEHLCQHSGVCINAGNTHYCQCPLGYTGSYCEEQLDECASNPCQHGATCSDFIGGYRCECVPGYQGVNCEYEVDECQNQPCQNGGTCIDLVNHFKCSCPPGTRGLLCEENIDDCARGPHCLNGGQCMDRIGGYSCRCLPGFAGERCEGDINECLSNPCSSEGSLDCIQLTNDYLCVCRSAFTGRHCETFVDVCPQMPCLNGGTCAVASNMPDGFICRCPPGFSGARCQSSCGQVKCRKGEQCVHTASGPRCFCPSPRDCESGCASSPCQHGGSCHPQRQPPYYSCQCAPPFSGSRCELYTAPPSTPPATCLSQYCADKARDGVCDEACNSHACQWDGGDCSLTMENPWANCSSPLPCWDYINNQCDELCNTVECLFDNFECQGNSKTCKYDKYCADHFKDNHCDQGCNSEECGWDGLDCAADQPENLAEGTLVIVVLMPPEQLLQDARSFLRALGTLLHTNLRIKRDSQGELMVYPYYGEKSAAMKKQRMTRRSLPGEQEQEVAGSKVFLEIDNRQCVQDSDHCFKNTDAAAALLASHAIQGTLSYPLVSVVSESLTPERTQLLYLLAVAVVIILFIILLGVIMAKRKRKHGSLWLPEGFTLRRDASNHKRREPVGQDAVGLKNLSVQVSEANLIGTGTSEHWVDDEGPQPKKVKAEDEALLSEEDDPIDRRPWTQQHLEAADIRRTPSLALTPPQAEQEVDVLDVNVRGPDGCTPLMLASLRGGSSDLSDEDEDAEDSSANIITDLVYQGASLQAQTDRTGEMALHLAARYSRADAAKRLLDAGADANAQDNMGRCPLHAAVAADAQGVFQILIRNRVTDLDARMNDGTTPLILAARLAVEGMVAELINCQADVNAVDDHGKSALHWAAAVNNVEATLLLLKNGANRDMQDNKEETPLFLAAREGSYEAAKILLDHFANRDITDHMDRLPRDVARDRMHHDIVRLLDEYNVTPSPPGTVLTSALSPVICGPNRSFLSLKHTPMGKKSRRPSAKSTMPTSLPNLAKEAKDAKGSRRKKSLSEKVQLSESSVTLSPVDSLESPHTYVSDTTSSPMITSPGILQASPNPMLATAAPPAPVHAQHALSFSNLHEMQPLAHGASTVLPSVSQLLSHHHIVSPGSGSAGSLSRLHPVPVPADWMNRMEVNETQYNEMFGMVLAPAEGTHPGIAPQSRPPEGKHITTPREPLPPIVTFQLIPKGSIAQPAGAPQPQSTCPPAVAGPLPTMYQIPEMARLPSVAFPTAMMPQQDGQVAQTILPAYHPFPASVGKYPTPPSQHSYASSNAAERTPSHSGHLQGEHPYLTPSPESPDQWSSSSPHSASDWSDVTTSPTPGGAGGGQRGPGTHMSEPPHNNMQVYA

[6] = target: Pro-neuregulin-1, membrane-bound isoform (Homo sapiens) (UniProt Q02297); assay: small molecules binding neuregulin-1 protein – biochemical, small-molecule microarray, fluorescence 635/667, psychiatric disease protein project, primary screen (AID 1075); details: NRG1 binding, 635 nm fluorescence, higher = more signal;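 further: score combines 667 nm spot fluorescence with signal to noise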
Sequence of Pro-neuregulin-1, membrane-bound isoform (Homo sapiens) (Q02297 whole entry, looked up, the tested form may be a part, canonical isoform): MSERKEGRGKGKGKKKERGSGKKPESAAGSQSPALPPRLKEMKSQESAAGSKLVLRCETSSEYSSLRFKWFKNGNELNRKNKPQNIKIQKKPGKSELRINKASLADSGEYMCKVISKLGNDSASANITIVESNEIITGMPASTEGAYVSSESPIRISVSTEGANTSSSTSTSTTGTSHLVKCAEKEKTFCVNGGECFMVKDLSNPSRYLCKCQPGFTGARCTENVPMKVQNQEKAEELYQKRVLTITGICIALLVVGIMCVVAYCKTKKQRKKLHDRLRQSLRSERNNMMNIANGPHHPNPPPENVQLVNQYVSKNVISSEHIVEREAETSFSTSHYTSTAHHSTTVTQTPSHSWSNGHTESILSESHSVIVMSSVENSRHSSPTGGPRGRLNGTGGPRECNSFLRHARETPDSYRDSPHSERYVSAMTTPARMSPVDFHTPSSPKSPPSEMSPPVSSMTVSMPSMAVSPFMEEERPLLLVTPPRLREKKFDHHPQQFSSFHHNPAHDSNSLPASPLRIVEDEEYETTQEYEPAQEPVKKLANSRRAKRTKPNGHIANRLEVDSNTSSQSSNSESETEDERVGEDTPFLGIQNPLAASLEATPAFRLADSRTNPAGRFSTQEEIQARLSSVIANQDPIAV

[7] = system: Neuregulin-1 EGF-like domain; assay: small molecules binding NRG1 EGF domain – biochemical, small-molecule microarray, 635 nm fluorescence, primary screen (AID 1081); details: higher = more signal;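 further: binding of the protein to compounds printed on small-molecule microarray slides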
[8] = FRG1 expression reporter modulators in myotubes – cell-based, C2C12 myotubes, firefly/Renilla luciferase, luminescence, FRG1 inhibition for FSHD, primary screen (AID 1084); details: FRG1 promoter luciferase, higher = more signal, called active from +8 up or from −8 down
[9] = small molecules captured by biotinylated probe aFST – biochemical, small-molecule microarray, fluorescence 635/667, stem cell growth factor project, primary screen (AID 1086); details: higher = more signal;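 further: score merges 667 nm fluorescence with signal-to-noise of each printed compound spot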
[10] = binders of probe aHhip on microarray, primary screen, stem cell growth factor project, biochemical, small-molecule microarray, fluorescence 635/667 (AID 1087); details: higher = more signal;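 further: score merges spot fluorescence at 667nm with spot signal to noise ratio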
[11] = system: PRMT1 (protein arginine N-methyltransferase 1); assay: small molecules binding arginine methyltransferase PRMT1 – biochemical, small-molecule microarray, 635 nm fluorescence, primary screen (AID 1088); details: higher = more signal;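 further: binding of Prmt1 protein to compounds spotted on small-molecule microarray slides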
[12] = growth effects on S. cerevisiae YJM789 – YJM789 clinical isolate, OD600, 24 h, basal, primary screen (AID 1089); details: higher = more signal, called active from +8 up or from −8 down;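 further: growth of clinical yeast isolate S. cerevisiae YJM 789 seeded 1000 cells per well; test concentration not given here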
[13] = S. pombe growth modifiers, basal conditions – strain 972, OD600, 24 h, no modulator, primary screen (AID 1090);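 further: basal condition with compound alone and no growth modifier present; test concentration not given here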; details: S. pombe 972 growth, higher = more signal, called active from +8 up or from −8 down
[14] = budding yeast growth modifiers under rapamycin – strain BY4716, OD600, 96 h, primary screen (AID 1091); further: test concentration not given here; details: S. cerevisiae BY4716 + rapamycin, higher = more signal, called active from +8 up or from −8 down
[15] = target: Torsin-1A-interacting protein 2 (Homo sapiens) (UniProt Q8NFQ8); assay: small molecules binding lysate-expressed LULL1 – cell lysate, human LULL1 lysate, 635/667 nm fluorescence, primary screen (AID 1092); details: small-molecule microarray, hLULL1 lysate binding, 635 nm fluorescence; higher = more signal;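 further: probe is lysate of COS7 cells overexpressing human LULL1; score merges per-feature 667 nm fluorescence with signal-to-noise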
Sequence of Torsin-1A-interacting protein 2 (Homo sapiens) (Q8NFQ8 whole entry, looked up): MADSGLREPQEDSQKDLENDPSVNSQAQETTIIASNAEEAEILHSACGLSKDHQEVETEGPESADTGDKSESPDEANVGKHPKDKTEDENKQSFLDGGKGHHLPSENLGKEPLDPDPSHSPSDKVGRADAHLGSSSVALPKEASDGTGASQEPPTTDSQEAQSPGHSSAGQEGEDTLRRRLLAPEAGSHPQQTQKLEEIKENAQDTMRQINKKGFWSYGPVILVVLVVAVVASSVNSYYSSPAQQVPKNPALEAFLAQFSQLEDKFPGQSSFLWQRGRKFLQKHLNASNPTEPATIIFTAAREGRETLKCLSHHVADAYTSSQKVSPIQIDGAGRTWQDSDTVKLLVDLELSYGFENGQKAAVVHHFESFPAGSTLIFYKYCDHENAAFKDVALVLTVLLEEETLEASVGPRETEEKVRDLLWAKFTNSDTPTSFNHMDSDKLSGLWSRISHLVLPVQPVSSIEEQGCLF

[16] = optical density change of DRC41 E. coli – strain DRC41, OD650, 24 h, E. coli filamentation project, primary screen (AID 1093);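 further: MC1000 strain lacking acrAB efflux and sulA so SOS filamentation is blocked; test concentration not given here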; details: E. coli DRC41 growth, higher = more signal, called active from +8 up or from −8 down
[17] = probe aLefty2 binding to arrayed compounds – biochemical, biotinylated probe, 635/667 nm fluorescence, primary screen (AID 1094); details: small-molecule microarray, higher = more signal;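 further: score merges spot fluorescence near 667 nm with spot signal-to-noise ratio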
[18] = system: Noggin (protein binding on small-molecule microarray); assay: small molecules binding Noggin protein – biochemical, 635/667 nm fluorescence, primary screen (AID 1095); details: 635 nm fluorescence, higher = more signal;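 further: score merges 667 nm feature fluorescence with signal to noise over triplicate slides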
[19] = target: Neurogenic locus notch homolog protein 3 (Homo sapiens) (UniProt Q9UM47); assay: small molecules binding NOTCH3 protein – biochemical, 635/667 nm fluorescence, primary screen (AID 1096); details: small-molecule microarray, 635 nm fluorescence, higher = more signal
[20] = probe aEGFR binding to arrayed compounds – biochemical, biotinylated probe, 635/667 nm fluorescence, primary screen (AID 1097); details: small-molecule microarray, higher = more signal;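 further: probe is a biotinylated anti-EGFR antibody binding compounds printed on slides; score combines fluorescence near 667 nm and signal to noise of each spot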

SMILES	composite z-score [1]	composite z-score [2]	composite z-score [3]	composite z-score [4]	composite z-score [5]	composite z-score [6]	composite z-score [7]	z-score [8]	composite z-score [9]	composite z-score [10]	composite z-score [11]	z-score [12]	z-score [13]	z-score [14]	composite z-score [15]	z-score [16]	composite z-score [17]	composite z-score [18]	composite z-score [19]	composite z-score [20]
COCCOC(=O)N1C(=O)[C@@]2(c3cc(C#CCCO)ccc31)[C@H](c1ccc(O)cc1)N1[C@H](c3ccccc3)[C@H](c3ccccc3)OC(=O)[C@H]1[C@@H]2C(=O)Nc1nc2ccccc2s1	-0.243	0.184	0.0644	0.892	1.25	0.227	1.15	-0.205 (inactive)	0.293	-0.16	1.55	-0.123 (inactive)	-0.239 (inactive)	0.691 (inactive)	2.84	1.74 (inactive)	-0.0283	1.39	1.09	0.0082
CCOC(=O)C[C@H]1[C@H](OC(=O)Cc2ccc3c(c2)OCO3)[C@@H](NC(=O)CC(C)C)c2cc(OCCCO)ccc2N1C(=O)c1ccccc1	-0.0798	0.128	0.0021	0.782	0.797	-0.0284	0.855	-1.2 (inactive)	0.0004	-0.0994	0.53	-0.211 (inactive)	-1.36 (inactive)	-0.66 (inactive)	0.836	1.6 (inactive)	-0.0127	0.542	0.417	0.0253
CO[C@@H]1COC(=O)CC=C[C@@H](C)[C@H](OC)COC(=O)CC=C[C@H]1C	-0.762	1.22	-0.14	-0.228	-0.541	-0.503	-0.366	0.211 (inactive)	0.169	-0.16	-0.0399	-0.131 (inactive)	-0.761 (inactive)	-0.891 (inactive)	-0.266	0.162 (inactive)	-0.38	1.71	-0.801	-0.158
C=CCc1cccc([C@@H]2[C@@H](C)CC[C@H]3C(=O)N4[C@H](c5cccc(CC=C)c5)[C@@H](C)CC[C@H]4C(=O)N23)c1	0.0575	0.537	-0.0677	0.873	1.07	1.12	0.536	0.313 (inactive)	0.56	0.154	0.592	-0.988 (inactive)	0.0313 (inactive)	6.6 (inactive)	0.785	0.533 (inactive)	0.0163	0.432	0.671	-0.124
CCCNC(=O)[C@@H]1c2ccccc2C(=O)N(C2CCCCC2)[C@H]1c1ccc(CO)cc1	-0.162	0.325	-0.0374	0.549	1.41	1.16	1.29	-0.0971 (inactive)	0.56	0.0785	1.53	-0.104 (inactive)	1.15 (inactive)	1.29 (inactive)	3.01	-0.358 (inactive)	0.0511	0.771	1.1	0.0634
COc1ccc([Si](C)(C)[C@H]2[C@H](CC(=O)N(CCO)Cc3ccccc3)O[C@@]3(C(=O)N(C)c4ccccc43)[C@@H]2C)cc1	-0.412	0.919	0.0248	0.877	-0.0546	0.67	0.938	-1.39 (inactive)	0.291	-0.21	1.31	-1.98 (inactive)	-1.24 (inactive)	-0.712 (inactive)	1.93	1.41 (inactive)	-0.186	1.72	1.11	-0.0987
COc1ccc([Si](C)(C)[C@@H]2[C@@H](CCO)O[C@]3(C(=O)N(Cc4ccccc4)c4ccccc43)[C@H]2C)cc1	-0.377	0.274	-0.0692	0.351	0.216	-0.01	0.501	0.377 (inactive)	-0.0439	-0.0994	1.06	0.566 (inactive)	0.124 (inactive)	1.24 (inactive)	0.955	1.73 (inactive)	-0.228	0.0139	0.167	-0.143
O=C1c2ccccc2[C@](Cc2ccccc2I)(C(=O)O)[C@H](c2ccc(CO)cc2)N1C1CCCCC1	0.007	0.297	0.0545	1.06	1.56	1.22	1.32	0.287 (inactive)	0.892	0.011	1.54	-0.602 (inactive)	-2.37 (inactive)	-0.997 (inactive)	2.56	2.51 (inactive)	0.143	0.597	1.01	0.252
CC(c1ccccc1)C(O)C1C=CC2C(=O)N(C)C(=O)C2N1N(c1ccccc1)c1ccccc1 (stereo not given)	1	0.23	0.0395	-0.167	1.08	0.504	1.03	-0.206 (inactive)	0.657	-0.0024	0.396	0.414 (inactive)	0.184 (inactive)	1.27 (inactive)	1.65	-1.1 (inactive)	0.424	-0.959	0.363	-0.0322
CCCCCCc1nc(C2CC2)c(C)c2c1[Si](C(C)C)(C(C)C)OC2	0.411	0.159	-0.167	-0.588	-0.923	-0.322	-0.629	-0.139 (inactive)	-0.266	-0.0672	-1.09	-2.2 (inactive)	-3.58 (inactive)	-1.75 (inactive)	-0.492	1.69 (inactive)	-0.0591	0.168	-1.26	-0.202
